Measured values as given in article PMC8384837, “Expanding the binding specificity for RNA recognition by a PUF domain”.

Assays:
Assay in all cases: yeast three-hybrid, YBZ-1, SC-Leu-His + 0.5 mM 3-AT, 4 days
Settings in all cases: tags: N-Gal4 AD-HA kept; label: inside an RPR1-promoter hybrid RNA with tandem MS2 sites; ssRNA
PUM1 PUF domain R5-PMK = PUM1 PUF domain R5-PMK (Homo sapiens, UniProt Q14671 828-1176, C1007P;R1008M;Q1011K)
In short: (§1)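 Each repeat of the Pumilio-1 PUF domain was randomized at its three base-contacting residues, and these libraries were co-expressed from a centromeric plasmid with matching RNA elements in strain YBZ-1. After four days on SC-Leu (input) or SC-Leu-His + 0.5 mM 3-AT (selection), the repeat regions were PCR-amplified and Illumina-sequenced. The interaction score compares variant frequency between input and selection as a log change, computed in log2 with a pseudocount of 1 for absent variants.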

PUM1 PUF domain R4-VNS = PUM1 PUF domain R4-VNS (Homo sapiens, UniProt Q14671 828-1176, N971V;H972N;Q975S)
PUM1 PUF domain R4-VNS, sequence (Q14671 828-1176 N971V/H972N/Q975S): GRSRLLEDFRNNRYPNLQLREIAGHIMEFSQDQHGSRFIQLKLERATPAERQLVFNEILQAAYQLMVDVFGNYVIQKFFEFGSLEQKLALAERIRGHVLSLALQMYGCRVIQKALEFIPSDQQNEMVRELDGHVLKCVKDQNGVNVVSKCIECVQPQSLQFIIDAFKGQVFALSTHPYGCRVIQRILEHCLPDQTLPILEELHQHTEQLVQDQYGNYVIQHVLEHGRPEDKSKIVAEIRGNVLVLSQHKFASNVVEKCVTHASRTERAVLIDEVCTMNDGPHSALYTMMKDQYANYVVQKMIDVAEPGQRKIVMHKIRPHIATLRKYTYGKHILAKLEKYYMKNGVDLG
In short: as §1

PUM1 PUF domain R5-RMT = PUM1 PUF domain R5-RMT (Homo sapiens, UniProt Q14671 828-1176, C1007R;R1008M;Q1011T)
PUM1 PUF domain R5-RMT, sequence (Q14671 828-1176 C1007R/R1008M/Q1011T): as the sequence (Q14671 828-1176 N971V/H972N/Q975S) above, with V144N, N145H, S148Q, C180R, R181M, Q184T counted along it
In short: as §1

PUM1 PUF domain R5-QSR = PUM1 PUF domain R5-QSR (Homo sapiens, UniProt Q14671 828-1176, C1007Q;R1008S;Q1011R)
PUM1 PUF domain R5-QSR, sequence (Q14671 828-1176 C1007Q/R1008S/Q1011R): as the sequence (Q14671 828-1176 N971V/H972N/Q975S) above, with V144N, N145H, S148Q, C180Q, R181S, Q184R counted along it
In short: as §1

PUM1 PUF domain R5-PMK, sequence (Q14671 828-1176 C1007P/R1008M/Q1011K): as the sequence (Q14671 828-1176 N971V/H972N/Q975S) above, with V144N, N145H, S148Q, C180P, R181M, Q184K counted along it

Sequence: GGCUAGAACUAGUGGAUCCCCCGGCGCCCGGCGGCUCGAGCCCGGGUAAGUGUUAAUAGUCUGCAUGCCGCCGGGCGCCAUGCCUGCAGGUCGACUCUAGAAAACAUG
- binding signal (PUM1 PUF domain R5-PMK): 2.73 log2 enrichment (interaction score)

Sequence: GGCUAGAACUAGUGGAUCCCCCGGCGCCCGGCGGCUCGAGCCCGGGUAAGUGUACAUAGUCUGCAUGCCGCCGGGCGCCAUGCCUGCAGGUCGACUCUAGAAAACAUG
- binding signal (PUM1 PUF domain R4-VNS): 1.91 log2 enrichment (interaction score)

Sequence: GGCUAGAACUAGUGGAUCCCCCGGCGCCCGGCGGCUCGAGCCCGGGUAAGUGUAUAUAGUCUGCAUGCCGCCGGGCGCCAUGCCUGCAGGUCGACUCUAGAAAACAUG
- binding signal (PUM1 PUF domain R4-VNS): 2.92 log2 enrichment (interaction score)

Sequence: GGCUAGAACUAGUGGAUCCCCCGGCGCCCGGCGGCUCGAGCCCGGGUAAGUGUCAAUAGUCUGCAUGCCGCCGGGCGCCAUGCCUGCAGGUCGACUCUAGAAAACAUG
- binding signal (PUM1 PUF domain R5-RMT): 3.58 log2 enrichment (interaction score)
- binding signal (PUM1 PUF domain R5-QSR): 4.21 log2 enrichment (interaction score)
